Experiments:
Test in all cases: PBM binding z-score (relative to random genomic background probes); higher = stronger binding; sequences stand for … in GC…GCGATTGACAGCGTAGAATGAAGG
[1] = test system: FXR:RXRa (NR concentration 270 nM, RXRa partner concentration 90 nM)
Summary of the method: (§1)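 Custom Agilent 4×180K protein-binding microarrays carried double-stranded probes, each with a 34-nt variable region. These regions held direct-repeat seeds, single-nucleotide variants, half-site ablations and random human genomic background sequences. Ligand-free nuclear receptor dimers were incubated on the arrays for 1 h, antibodies against each partner (one per run) detected binding, and scanned fluorescence was regression-normalized. Binding z-scores take the random background probes as reference.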

[2] = test system: LXRa:RXRa (NR concentration 270 nM, RXRa partner concentration 90 nM)
Summary of the method: as §1

[3] = test system: LXRa homodimer (NR concentration 270 nM)
Summary of the method: as §1

[4] = test system: LXRb:RXRa (NR concentration 270 nM, RXRa partner concentration 90 nM)
Summary of the method: as §1

[5] = test system: LXRb homodimer (NR concentration 270 nM)
Summary of the method: as §1

[6] = test system: PPARa:RXRa (NR concentration 270 nM, RXRa partner concentration 90 nM)
Summary of the method: as §1

[7] = test system: PPARg:RXRa (NR concentration 180 nM, RXRa partner concentration 90 nM)
Summary of the method: as §1

[8] = test system: PPARg:RXRa 270nM:90nM, anti-RXR (NR concentration 270 nM, RXRa partner concentration 90 nM)
Summary of the method: as §1

[9] = test system: PPARg:RXRa 30nM:10nM, anti-RXR (NR concentration 30 nM, RXRa partner concentration 10 nM)
Summary of the method: as §1

[10] = test system: PPARg:RXRa 90nM:30nM, anti-RXR (NR concentration 90 nM, RXRa partner concentration 30 nM)
Summary of the method: as §1

[11] = test system: PPARg:RXRa DBDmut IVT, anti-RXR (DBD mutation: RXRa K156A/R161A, NR concentration 270 nM, RXRa partner concentration 90 nM)
Summary of the method: as §1

[12] = test system: PPARg:RXRa IVT, anti-PPARg (NR concentration 270 nM, RXRa partner concentration 90 nM)
Summary of the method: as §1

[13] = test system: PPARg DBDmut:RXRa IVT, anti-PPARg (DBD mutation: PPARg1 K132A/R137A, NR concentration 270 nM, RXRa partner concentration 90 nM)
Summary of the method: as §1

[14] = test system: PPARg DBDmut IVT, anti-PPARg (DBD mutation: PPARg1 K132A/R137A, NR concentration 270 nM)
Summary of the method: as §1

[15] = test system: PPARg homodimer (NR concentration 180 nM)
Summary of the method: as §1

[16] = test system: PXR:RXRa (NR concentration 270 nM, RXRa partner concentration 90 nM)
Summary of the method: as §1

[17] = test system: PXR homodimer (NR concentration 270 nM)
Summary of the method: as §1

[18] = test system: RARa:RXR (NR concentration 270 nM, RXRa partner concentration 90 nM)
Summary of the method: as §1

[19] = test system: RARa homodimer (NR concentration 270 nM)
Summary of the method: as §1

[20] = test system: RARb:RXRa (NR concentration 270 nM, RXRa partner concentration 90 nM)
Summary of the method: as §1

Sequence	PBM binding z-score [1]	PBM binding z-score [2]	PBM binding z-score [3]	PBM binding z-score [4]	PBM binding z-score [5]	PBM binding z-score [6]	PBM binding z-score [7]	PBM binding z-score [8]	PBM binding z-score [9]	PBM binding z-score [10]	PBM binding z-score [11]	PBM binding z-score [12]	PBM binding z-score [13]	PBM binding z-score [14]	PBM binding z-score [15]	PBM binding z-score [16]	PBM binding z-score [17]	PBM binding z-score [18]	PBM binding z-score [19]	PBM binding z-score [20]
ATCTCTAGGTATAGTTCAGTGAAAGATCGATAGA	0.622	1.11	0.814	0.685	1.21	0.726	0.816	1.55	0.666	1.4	0.435	0.496	1.64	2.13	1.8	0.83	1.11	1.08	1.34	1.15
GGACCGAGGGCATTCGAGTTGATAGCATGGCGAT	1.26	1.86	-0.0835	0.133	-1.34	0.952	0.4	0.0586	-0.851	-0.483	0.308	0.267	-0.812	-0.98	-0.223	4.17	1.3	0.835	-0.77	1.88
ATCGAAAAGTCGTGAGGTGAGTATACAGAAAGGC	0.379	0.127	-0.461	-0.0752	-0.13	0.351	0.623	-0.104	0.404	0.0436	-0.639	0.331	0.929	1	0.473	0.0533	-0.117	0.486	0.556	0.552
CCGACTGGGGCAAACGTTACCATACTCAGTACGA	-0.264	-0.168	-0.00869	-0.27	-0.682	1.61	3.62	4.48	2.27	4.25	5.15	3.9	-0.175	-0.646	0.256	-0.42	-0.33	-0.168	-0.437	0.494
CCAACTGGGCCAAGGTCATTGATCAGTCAAAGCA	2.96	2.9	0.591	2.91	-0.522	4.3	4.16	4.06	1.82	3.3	4.04	4.58	-0.617	-0.824	1.58	3.11	0.914	3.22	0.0494	3.39
ATCTCTAGGTAACCAAGTGCAGTGAATGCCGAAC	-0.0336	0.0225	-0.464	-0.183	0.282	-0.0554	0.325	0.259	-0.0021	0.298	3.33	2.57	1.12	0.604	-0.00797	0.128	0.228	0.0514	-0.0338	0.281
GCGACTGGGGCAAAGCAGGCTACCATAAGGTTGG	-0.319	-0.696	-0.699	-0.682	-0.971	0.527	0.941	0.966	-0.413	0.272	4.44	3.34	-0.239	-0.307	-0.349	-0.574	-0.689	-0.126	-1.27	0.579
ATCCCTAGGTAACCAAGTTCAGTGAATGCCGAAC	0.476	1.09	1.1	0.956	0.382	0.985	0.276	0.246	-0.161	-0.0393	-0.197	0.606	-0.0937	0.0123	0.495	2.03	1.88	0.847	0.816	1.25
AGTAAAAGTTCATCTAGGTAACGTAAGATATGCT	6.26	5.78	5.21	3.31	1.71	4.42	3.98	3.88	1.55	2.54	0.423	2.83	1.21	1.83	2.75	4.52	3.57	3.39	1.46	4.72
CCTAGTTGGTCAAGGTCACACACGCTATAGGTAC	4.71	4.18	2.66	3.92	1.23	4.33	3.35	3.96	1.66	3.2	2.68	3.52	0.555	1.3	4.56	4.41	2.97	4.88	4.38	4.17
GCTCGGAGGACAAGGTCATAGCTTTGTCCGTAGA	4.1	3.71	0.47	2.77	-0.053	4.08	2.43	3.37	0.472	2.08	0.27	1.58	-0.805	-1.25	1.11	3.46	0.287	3.71	-0.351	3.79
CCGAGTAGGTTATGGGGTATTCAGGCAACGGTGA	0.497	0.701	0.47	1.09	0.945	1.81	2.56	3.45	0.984	2.68	3.61	3.4	-0.421	-0.159	1.48	0.386	0.458	0.453	1.06	0.8
ATCTCTAGGTAACCAAGTTCGGTGAATGCCGAAC	0.162	0.167	0.0553	0.11	0.555	0.569	0.336	0.74	0.0695	0.909	3.09	2.93	1.06	1.09	0.509	0.501	0.469	0.415	0.268	0.571
TCTTGTAGATCAGTAGGTTAAGAAAGCTGGCCAA	0.172	0.646	0.128	0.552	0.098	1.12	0.0222	1.98	2.94	2.31	2.89	2.61	0.246	0.243	0.822	0.448	0.0641	0.921	0.433	0.272
CCGACTGGGGCGTAAGGTTACCATAAGCCAGCCC	0.247	1.35	-0.338	0.704	-1.25	1.35	1.19	2.42	0.143	1.7	0.446	0.275	-1.37	-0.827	0.0631	0.213	-0.391	0.883	-0.676	1

Source: the supplement of paper PMC6555819
